We go through 23 compounds from PMC4336329 (PLoS ONE, 2015).

Out of some 310,000 compounds screened, about 2,200 (0.71%) showed an effect of 50% or more. Effects have a minus sign here. Only a selection was taken, and strong results are over-represented in it overall.

human ether-à-go-go-related gene (hERG) potassium channel, sequence (Q12809 whole entry, looked up): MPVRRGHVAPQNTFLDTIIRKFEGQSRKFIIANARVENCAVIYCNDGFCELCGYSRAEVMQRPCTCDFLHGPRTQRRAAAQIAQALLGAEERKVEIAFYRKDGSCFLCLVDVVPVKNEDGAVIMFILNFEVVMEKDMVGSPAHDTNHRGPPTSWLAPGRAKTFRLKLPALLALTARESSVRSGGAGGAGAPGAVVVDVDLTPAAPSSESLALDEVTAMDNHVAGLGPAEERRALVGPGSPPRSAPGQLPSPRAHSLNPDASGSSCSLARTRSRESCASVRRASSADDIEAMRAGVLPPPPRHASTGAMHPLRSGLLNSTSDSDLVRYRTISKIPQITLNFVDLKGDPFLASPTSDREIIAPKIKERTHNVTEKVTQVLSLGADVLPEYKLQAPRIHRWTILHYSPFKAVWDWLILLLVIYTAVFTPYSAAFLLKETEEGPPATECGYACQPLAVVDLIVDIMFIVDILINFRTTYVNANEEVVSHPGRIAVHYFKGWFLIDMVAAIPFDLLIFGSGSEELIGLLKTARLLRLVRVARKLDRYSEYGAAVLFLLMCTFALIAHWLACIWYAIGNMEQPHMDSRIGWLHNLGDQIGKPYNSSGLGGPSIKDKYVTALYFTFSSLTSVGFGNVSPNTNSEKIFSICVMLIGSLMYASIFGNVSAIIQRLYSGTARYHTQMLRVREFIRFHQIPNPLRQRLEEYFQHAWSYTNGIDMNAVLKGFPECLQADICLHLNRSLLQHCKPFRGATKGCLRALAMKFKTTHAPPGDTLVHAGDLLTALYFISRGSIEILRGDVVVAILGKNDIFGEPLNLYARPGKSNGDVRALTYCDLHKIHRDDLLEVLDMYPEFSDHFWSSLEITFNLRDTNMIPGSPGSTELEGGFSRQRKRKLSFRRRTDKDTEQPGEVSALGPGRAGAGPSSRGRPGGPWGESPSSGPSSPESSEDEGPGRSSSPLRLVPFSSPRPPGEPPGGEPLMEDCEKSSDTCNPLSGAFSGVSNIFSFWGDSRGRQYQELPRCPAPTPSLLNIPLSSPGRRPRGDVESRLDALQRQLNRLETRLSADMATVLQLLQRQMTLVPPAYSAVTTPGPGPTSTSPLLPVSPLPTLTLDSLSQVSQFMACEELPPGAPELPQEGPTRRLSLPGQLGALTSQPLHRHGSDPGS

The assay addresses human ether-à-go-go-related gene (hERG) potassium channel (human, UniProt Q12809). The assay can be described thus: primary screen, population patch clamp on CHO cells stably expressing hERG; higher = less effect of the substance.
For the compound `O=c1oc2ccc(Cl)cc2cc1-c1ccccc1`, the “hERG current change (%, negative = inhibition) at 1uM” value was 16.1%. With `COc1ccc(C(=O)N2CCC(C(=O)Nc3ccc4c(c3)OCCO4)CC2)cc1` the figure was -13.1%. With `Cc1cc(N2CCN(c3ccccc3)CC2)n2cc(-c3ccccc3)nc2n1` the figure was -16.4%; with `Cc1c(C(=O)N2CCN(C(=O)c3ccccc3)CC2)oc2ccc(F)cc12`, -5.86%. Regarding `O=S(=O)(Nc1nc(-c2ccccc2)cs1)c1cccc(C(F)(F)F)c1`, the “hERG current change (%, negative = inhibition) at 1uM” value is given as 10.5%. On to `CC1CN(C(=S)Nc2cccc(Cl)c2Cl)CC(C)O1` (centres unmarked), for which the “hERG current change (%, negative = inhibition) at 1uM” value is recorded as 2.73%. On to `CCN(CC)c1ccc(NC(=O)CN2CCN(c3ccccc3F)CC2)cc1`, for which the “hERG current change (%, negative = inhibition) at 1uM” value worked out at 7.06%. With `C#CCOCCOCCOCCNc1nc(N2CCN(C(=O)[C@H](Cc3ccc(O)cc3)n3cc([C@@H](N)C(C)CC)nn3)CC2)nc(N2CCN(C(=O)[C@H](CCCCN)n3cc([C@@H](N)CO)nn3)CC2)n1.Cl` (some centres unmarked), the “hERG current change (%, negative = inhibition) at 1uM” value is 12.4%. Take `Cc1ccc(-c2ccc(/C=C3\SC(N4CCOCC4)=NC3=O)o2)cc1`: the “hERG current change (%, negative = inhibition) at 1uM” value is on record as -54.6%.

Turning to `CC(=O)N=c1c(C#N)cc2c(=O)n3cccc(C)c3nc2n1CCCOC(C)C`, the “hERG current change (%, negative = inhibition) at 1uM” value is on record as -13.3%. For the compound `CCn1cc([N+](=O)[O-])c(C(=O)N2N=C(c3ccc(O)c(OC)c3)CC2c2ccccc2O)n1` (centres unmarked), the “hERG current change (%, negative = inhibition) at 1uM” value was 18.1%. With `O=C(c1cc(-c2ccc(Cl)cc2)n(-c2ccc(Cl)cc2Cl)n1)N1CCOCC1` the figure was -40.7%; with `CCN(CC)CCCNC(=O)c1cn(CC)c2ccc(S(=O)(=O)N(C)C3CCCCC3)cc2c1=O`, -5.96%. With `COC(=O)COc1cc(C)cc2oc(=O)c3c(c12)CCCC3` the figure was -4.18%; with `Clc1ccccc1OCCN1CCC(Cc2ccccc2)CC1.O=C(O)C(=O)O`, 10.6%; with `CC(Cc1ccc(Cl)cc1)N1CCC(n2nccc2NC(=O)C2CCCC2)CC1` (centres unmarked), -67.5%. The figure for `O=C(NCCS(=O)(=O)N1CCN(c2ccccc2F)CC1)C1CC(=O)N(c2ccc(F)cc2)C1` (centres unmarked) is 5.78%; for `O=C(CN1CCCCCC1)Nc1ccc([N+](=O)[O-])cc1Br` it is 10.1%. With `Cn1c(N)c(C(=O)COC(=O)CSc2ccc(Cl)cc2)c(=O)n(C)c1=O`, the “hERG current change (%, negative = inhibition) at 1uM” value was found to be -2.13%. The figure for `CCc1ccccc1NC(=O)CN1CCN(C(=O)c2cccc(-n3cnnn3)c2)CC1` is -5.51%; for `O=C(NCCc1ccccc1)/C(=C\c1ccc([N+](=O)[O-])cc1)NC(=O)c1ccco1` it is -59%; for `CCOC(=O)CCNC(=O)N1CCCC(CNS(=O)(=O)Cc2ccccc2)C1` (centres unmarked) it is 8.76%. As for `CCOc1nc(-c2ccccc2)ccc1-c1noc(-c2cccnc2)n1`, the “hERG current change (%, negative = inhibition) at 1uM” value was 7.07%.
